Compound activity from PubChem.
The list is not random: actives were taken first. Their share in the collection is about 2.7%.
IP6K1 inh = Primary qHTS assay for small molecule inhibitors of Inositol hexaphosphate kinase 1 (IP6K1); IP6K1 kinase, ADP-Glo luminescence, 2 h; stronger effect = lower value; activity change, % (series mostly up to about 58 µM); 0.81% of 140,000 active; in the data active = activity change below about -25%; note: % is set by controls: 0 for no effect and ±100 for the full control effect
Target sequence (Q92551 whole entry, looked up): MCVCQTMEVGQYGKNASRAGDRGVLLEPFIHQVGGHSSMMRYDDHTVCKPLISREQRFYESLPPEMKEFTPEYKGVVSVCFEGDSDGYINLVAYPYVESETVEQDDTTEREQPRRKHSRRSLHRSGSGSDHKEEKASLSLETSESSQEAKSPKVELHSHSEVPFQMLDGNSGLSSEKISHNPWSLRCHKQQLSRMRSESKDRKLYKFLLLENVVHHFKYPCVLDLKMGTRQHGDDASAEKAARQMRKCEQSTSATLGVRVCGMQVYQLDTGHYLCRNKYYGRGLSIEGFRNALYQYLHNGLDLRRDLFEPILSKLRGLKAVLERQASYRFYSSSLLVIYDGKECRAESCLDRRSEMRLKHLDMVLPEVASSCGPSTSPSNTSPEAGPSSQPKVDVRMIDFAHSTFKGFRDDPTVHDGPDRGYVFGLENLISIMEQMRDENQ
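ADP-Glo luminescence measures ADP made by human IP6K1 during a 2 h RT reaction with ATP/IP6 (mix at 1.3 mM/130 uM); top library doses 57.5 and 19.1 uM final.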
KDM5B inh = Primary screen for KDM5B Histone Demethylases FDH-coupled qHTS; Lysine-specific demethylase 5B (Homo sapiens), Q9UGL1; KDM5B demethylase, FDH-coupled NADH fluorescence (FDH is formaldehyde dehydrogenase); Potency, µM (top dose mostly 57.7 µM), actives largely listed as inhibitors; 2.6% of 220,000 active; note: potency is the fitted concentration of half-maximal effect; 0% is about no effect; nearly all actives have a fitted effect of over 70% in size
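Compound dilutions met 200 nM (final) KDM5BΔAP for 10 min at room temperature before substrate addition. The substrate mix held 12.5 µM H3K4me3 with cofactors 25 µM α-ketoglutarate and 50 µM Fe²⁺. NADH signal gain over 30 min defined activity.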
IP6K1 conf = Confirmatory qHTS assay for small molecule inhibitors of Inositol hexaphosphate kinase 1 (IP6K1) | shares compounds with IP6K1 inh | recombinant IP6K1 kinase, ADP-Glo luminescence, 2 h | Potency, µM (series often up to 49 µM), without a hit: at the top dose activity change, negative = inhibition, usual class: inhibitors | 13% of 1,200 active; note: potency is the fitted concentration of half-maximal effect; % is set by controls: 0 for no effect and ±100 for the full control effect; nearly all actives have a fitted effect of over 65% in size
The depositor's hits bear a star; i = inactive; ? = inconclusive; · = not tested or not shown. Unless noted, calls come from the whole dose curve; as a rule, active = well fitted inhibition curve with a large enough effect; inconclusive = small, poorly fitted or top-dose-only effect; inactive = no such curve, though single readings can be large or run the other way.

SMILES	IP6K1 inh	KDM5B inh	IP6K1 conf
Fc1ccc(CCNC(=S)NCc2ccc(Cl)cc2)cc1	·	i	·
O=C1CN(C(=O)CCC(=O)N2CCc3nc4cc(-c5ccccc5)[nH]n4c(=O)c3C2)c2ccccc2N1	15	?	·
COc1ccc(N2CCN(CC(O)COc3ccccc3C(C)(C)C)CC2)cc1 (stereo unspecified)	-27*	?	?
O=c1c2ccsc2ncn1Cc1coc(-c2ccccc2)n1	·	i	·
OCCOCCN1CCN(C(c2ccccc2)c2ccc(Cl)cc2)CC1 (stereo unspecified)	-31*	·	3.7µM*
CSc1ccc(/C=C/c2nc3ccccc3n2S(=O)(=O)c2ccc(F)c(C)c2)cc1	-39*	?	?
Cc1ccc(-n2nc(CO)c(C(=O)NC(C)CCCc3ccccc3)n2)cc1 (stereo unspecified)	-31*	i	-18%
O=C(Cc1ccccc1)N1CCC(Oc2cnc3c(ccn3-c3cncnc3)c2)CC1	-1	i	·
Cc1cccc(-n2nc(-c3c(C)nc4scc(CC(=O)N5CCCC5)n4c3=O)cc2C)c1C	2	?	·
CCCCn1c(=O)c(C(=O)N2CCC(c3ccccc3)CC2)nc2cccnc21	7	·	·
CCN(CC)S(=O)(=O)c1ccc2c(c1)N(CC(=O)N1CCN(c3ccc(F)cc3)CC1)C(=O)CO2	-2	i	·
COc1cc(O)cc(/C=C/c2cccc(O)c2)c1	-45*	·	?
COc1ccc(OCC(=O)NCc2ccc3c(c2)CCN3C(=O)c2ccc(F)cc2)cc1	-36*	?	-9%
COc1cccc(-c2cn3cc(C(=O)NCCCc4ccccc4)nc3s2)c1	7	·	·
O=c1c2nc(-c3ccccc3F)ccc2ncn1Cc1ccccn1	-4	?	·
COc1ccccc1C(=O)NC1CCN(c2ccc3nnc(-c4ccccc4)n3n2)C1 (stereo unspecified)	-1	·	·
C[C@]1(C2CCCC2)Cc2cc(OCC(=O)O)c(Cl)c(Cl)c2C1=O	-42*	·	7.3µM*
COc1cc(OC)c(NC(=O)C2=C(C)C(=O)OC23CCCCCC3)cc1Cl	-100*	i	-13%
CCOc1ccc(C(C)NC(=O)c2snnc2CC)cc1OCC (stereo unspecified)	·	i	·
O=C(NCCCn1ccnc1)c1ccc(-c2ccccc2)cc1	·	i	·
COCC1CN(C(C)=O)CC12CCN(C(=O)c1cc3ccccc3[nH]1)CC2 (stereo unspecified)	12	i	·
Cc1ccc2c(c1)C(c1ccccc1)N(C(=O)c1ccccc1F)CC(=O)N2 (stereo unspecified)	-14	?	·
O=c1c2nc(Nc3cccnc3)ccc2ncn1-c1ccc(F)cc1F	3	i	·
Cc1cc(C)cc(NC(=O)CSc2nc3nccnc3c(=O)n2CCc2ccccc2)c1	·	i	·
c1ccc(-c2nnc3ccc(NC4CCC4)nn23)nc1	-12	?	·
SMILES	IP6K1 inh	KDM5B inh	IP6K1 conf
CCc1cccc(NC(=O)COC(=O)c2cc(C)nc3ccccc23)c1	·	i	·
O=C1Nc2ccc(-c3ccc(Cl)cc3)cc2C(=O)N2CCN(C(=O)c3cccs3)C[C@H]12	-8	i	·
Cc1nnc(N2C(=O)c3oc4ccccc4c(=O)c3C2c2ccc(Cl)cc2)s1 (stereo unspecified)	-4	i	·
COc1ccc(Cl)cc1NC(=O)Cn1ncc2c3ccccc3n(Cc3ccccc3)c2c1=O	-27*	?	-2%
O=c1c2cc(-c3cccs3)nn2ccn1CC(O)c1ccccc1 (stereo unspecified)	-6	?	·
c1cc(N[C@@H]2CCNC2)nc(-c2cnc3ccc(-c4cn[nH]c4)cn23)c1	-39*	·	?
COc1ccc(NC(=O)C(=O)NCC2(c3ccccc3)CCCC2)c(OC)c1	-27*	i	-2%
Cc1ccc2[nH]c(=O)c(CCC(=O)N3CCCCC3)cc2c1	10	28µM*	·
CN1Cc2ccc(NCc3ccccc3)nc2C(C)(C(=O)NC2CCC2)C1 (stereo unspecified)	3	i	·
O=C(Nc1ccc(F)c(F)c1)c1cc(S(=O)(=O)NC2CCCC2)ccc1F	2	i	·
C#CCNC(=O)C1CCN(C(=O)c2ccc(-c3cccs3)cc2)CC1	-1	·	·
O=S(=O)(NCC1Cn2cccc2CN1Cc1ccccc1)c1ccccc1 (stereo unspecified)	0	·	·
Cn1c2c(c3cc(F)ccc31)CN(C(=O)Nc1ccccc1)CC2	-3	?	·
